Results from PubChem BioAssay AID1224864 (Chung Lab, Department of Pediatrics, Emory University, 2016).
Where “and” joins values, the source holds several entries; their conditions need not be identical. Equal entries are not always repeated. The campaign covered roughly 2,000 compounds. About 20 (1%) were called active. The rule behind the calls is not given here. Many of the other results were omitted from the sample, so actives are more common in it than they were. Residues, ends and D or L forms follow the SMILES beside them.

Biological target: Cystic fibrosis transmembrane conductance regulator (Homo sapiens) (UniProt P13569)
Experiment: F508del-CFTR plasma membrane relocalization enhancers – imaging, HeLa, high-content microscopy, immunofluorescence, primary screen (AID 1224864);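 note: HeLa cells stably expressing F508del-CFTR stained with 3G11 antibody against NBD1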;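 for plasma membrane CFTR intensity: mean immunofluorescence in a thin cell-margin band taken as plasma membrane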
Conditions: PM immunofluorescence imaging, 24 h, at 10 µM, stronger effect = higher value, relative to vehicle wells set at 100; total CFTR intensity: measured here: total cellular F508del-CFTR signal

Chain of Cystic fibrosis transmembrane conductance regulator (Homo sapiens) (P13569 whole entry, looked up, stated change not applied): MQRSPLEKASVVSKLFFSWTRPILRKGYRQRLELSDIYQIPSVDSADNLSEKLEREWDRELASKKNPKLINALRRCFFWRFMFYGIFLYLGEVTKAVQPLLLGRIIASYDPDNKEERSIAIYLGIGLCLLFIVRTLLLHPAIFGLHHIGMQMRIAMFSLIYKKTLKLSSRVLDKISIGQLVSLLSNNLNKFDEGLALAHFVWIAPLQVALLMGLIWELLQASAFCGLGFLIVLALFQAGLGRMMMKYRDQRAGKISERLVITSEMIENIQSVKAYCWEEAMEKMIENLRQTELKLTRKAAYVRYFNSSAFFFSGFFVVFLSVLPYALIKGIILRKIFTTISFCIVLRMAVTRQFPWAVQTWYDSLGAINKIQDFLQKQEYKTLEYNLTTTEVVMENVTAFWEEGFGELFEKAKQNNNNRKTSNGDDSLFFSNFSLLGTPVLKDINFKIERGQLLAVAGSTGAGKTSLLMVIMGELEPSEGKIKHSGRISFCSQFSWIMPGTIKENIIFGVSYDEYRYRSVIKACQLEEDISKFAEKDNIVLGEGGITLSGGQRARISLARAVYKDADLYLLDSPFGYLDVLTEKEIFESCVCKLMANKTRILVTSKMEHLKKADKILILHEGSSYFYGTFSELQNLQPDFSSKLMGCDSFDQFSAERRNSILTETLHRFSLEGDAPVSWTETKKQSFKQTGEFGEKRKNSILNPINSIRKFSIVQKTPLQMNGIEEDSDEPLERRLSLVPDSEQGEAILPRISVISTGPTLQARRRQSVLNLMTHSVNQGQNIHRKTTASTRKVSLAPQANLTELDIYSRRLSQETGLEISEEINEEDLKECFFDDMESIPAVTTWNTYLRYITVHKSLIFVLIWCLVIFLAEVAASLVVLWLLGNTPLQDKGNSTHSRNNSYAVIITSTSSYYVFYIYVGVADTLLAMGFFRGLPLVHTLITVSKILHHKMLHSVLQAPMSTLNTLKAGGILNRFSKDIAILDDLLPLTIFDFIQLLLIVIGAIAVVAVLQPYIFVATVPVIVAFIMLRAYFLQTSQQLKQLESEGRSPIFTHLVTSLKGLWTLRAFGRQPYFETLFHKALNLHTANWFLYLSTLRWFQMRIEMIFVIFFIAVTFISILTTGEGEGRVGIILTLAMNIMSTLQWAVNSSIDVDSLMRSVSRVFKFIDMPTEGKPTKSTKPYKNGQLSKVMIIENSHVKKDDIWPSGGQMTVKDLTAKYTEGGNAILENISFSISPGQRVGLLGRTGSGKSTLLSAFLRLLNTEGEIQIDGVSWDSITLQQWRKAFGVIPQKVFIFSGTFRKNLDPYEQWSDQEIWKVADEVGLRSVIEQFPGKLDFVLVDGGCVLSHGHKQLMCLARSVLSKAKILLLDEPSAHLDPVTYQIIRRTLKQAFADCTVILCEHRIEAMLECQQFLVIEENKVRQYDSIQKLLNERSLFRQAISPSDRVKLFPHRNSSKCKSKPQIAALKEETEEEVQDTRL

Row | SMILES | plasma membrane CFTR intensity | total CFTR intensity
1 | NS(=O)(=O)c1cc2c(cc1Cl)NC(CSCc1ccccc1)=NS2(=O)=O | 84% (inactive) | 85%
2 | CC(C)COC(=O)C1C(=O)CC(C)(O)C(C(=O)OCC(C)C)C1c1cccnc1 (configuration not stated) | 93% (inactive) | 100%
3 | COc1cc(C(=O)Nc2ccc(N(C)C)cc2)c([N+](=O)[O-])cc1OC | 100% (inactive) | 106%
4 | C[C@H]1O[C@H]1P(=O)(O)O | 103% (inactive) | 108%
5 | CC(=O)Nc1ccc(S(=O)(=O)c2ccc(N)cc2)cc1 | 97% (inactive) | 95%
6 | COc1ccc2[nH]cc(CCNC(=O)C3CCCNC3=O)c2c1 (configuration not stated) | 87% (inactive) | 85%
7 | COc1ccc(S(=O)(=O)NC(Cc2cnc[nH]2)C(=O)O)cc1 (configuration not stated) | 75% (inactive) | 82%
8 | CC(C)CN(C)Cc1c(C(=O)N2CCc3ccccc3C2)nc2ccc(Cl)cn12 | 77% (inactive) | 81%
9 | Nc1ccc(N)c(C(=O)O)c1 | 77% (inactive) | 82%
10 | Cc1cc(-c2nn(-c3ccccc3F)cc2CN2CCCC(O)C2)c(C)s1 (configuration not stated) | 75% (inactive) | 76%
11 | Cc1cc(C)cc(Nc2nc3c([nH]2)c(=O)n(C)c(=O)n3C)c1 | 98% (inactive) | 95%
12 | COC1CCN(C(=O)c2ccc(OC3CCN(Cc4ccccn4)CC3)cc2)CC1 | 81% (inactive) | 75%
13 | CC(=O)Nc1cc(O)cc(O)c1 | 83% (inactive) | 93%
14 | COc1ccc(CCNC(=S)NC(=O)/C=C/c2ccc(C)cc2)cc1OC | 82% (inactive) | 81%
15 | Cn1c(=O)c2c(ncn2Cc2ccccc2)n(C)c1=O | 81% (inactive) | 82%
16 | CC(=O)NC(CC(C)C)C(=O)NC(Cc1ccccc1)C(N)=O (stereo not drawn) (Ac-Leu-Phe-NH2; configuration not given here) | 91% (inactive) | 94%
17 | N#C/C(C(N)=O)=c1/ccc2c(c1)N1C3=C(CCCC3)CC3CCCCC31N=2 (configuration not stated) | 109% (active) | 123%
18 | O=C(CN1C(=O)c2ccccc2C1=O)Nc1cccc([N+](=O)[O-])c1 | 90% (inactive) | 91%
19 | Cc1ncc(CN2CCC(CO)(CCc3ccccc3)CC2)s1 | 75% (inactive) | 75%

Row | SMILES | plasma membrane CFTR intensity | total CFTR intensity
20 | CC(=O)[C@@H]1[C@@H](C(=O)c2ccc(C)cc2)[C@]2(C(=O)Nc3ccccc32)[C@H]2C=Cc3cc(F)ccc3N12 | 77% (inactive) | 114%
21 | CC(C)CN1CCN(Cc2cccn2-c2ccccn2)CC1CCO (configuration not stated) | 88% (inactive) | 88%
22 | CNC[C@H](O)c1ccc(O)c(O)c1 | 101% (active) | 120%
23 | Cc1csc(N)n1 | 86% (inactive) | 87%
24 | CC1=C/C(=N\N=C2/NC(=O)C(CC(=O)Nc3ccccc3F)S2)CC(C)(C)C1 (configuration not stated) | 65% (inactive) | 65%
25 | CC(NCCc1ccc(O)cc1)C(O)c1ccc(O)cc1 (configuration not stated) | 101% (inactive) | 96%
26 | COC1CCCCC1Nc1ccc(C)c(C)c1 (configuration not stated) | 80% (inactive) | 82%
27 | CCN1C(=O)C(CC(=O)Nc2ccc(F)cc2)N(Cc2ccc3c(c2)OCO3)C1=S (configuration not stated) | 81% (inactive) | 81%
28 | Cc1ccc(N2CCN(C(=S)c3ccc(-c4cccc([N+](=O)[O-])c4)o3)CC2)cc1 | 81% (inactive) | 80%
29 | CC12CCC(C(=O)NNc3ccccc3)(C(=O)C1=O)C2(C)C (configuration not stated) | 92% (inactive) | 88%
30 | CCC(C(=O)OCCN(CC)CC)c1ccccc1 (configuration not stated) | 95% (inactive) | 100%
31 | Cc1ccc(-c2nn(-c3cccc(F)c3)cc2CN2CCN(c3ccccn3)CC2)o1 | 69% (inactive) | 69%
32 | CN(CCCN1CCOCC1)Cc1cn(C)nc1-c1ccccc1F | 84% (inactive) | 87%
33 | COc1ccc(OC)c(NC2=C(Cl)C(=O)N(Cc3ccccc3)C2=O)c1 | 88% (inactive) | 100%
34 | O=C(NCc1ccc2c(c1)OCO2)c1ccc2c(c1)OCCO2 | 80% (inactive) | 80%
35 | Cc1ccc(/C=N/NC(=O)C2(C)CC2(Br)Br)cc1 (configuration not stated) | 82% (inactive) | 80%
36 | COc1ccc2c(c1)c(=O)oc1cc3occ(C(C)(C)C)c3cc12 | 92% (inactive) | 88%
37 | CCOC(=O)Cn1c(C)cc(=O)c2ccccc21 | 114% (inactive) | 113%
38 | O=C(Nc1cccc(-c2nc3ncccc3o2)c1)c1ccccc1 | 68% (inactive) | 72%

Row | SMILES | plasma membrane CFTR intensity | total CFTR intensity
39 | CCOC(=O)C1(CCCc2ccccc2)CCN(C2CCN(C(C)=O)CC2)CC1 | 94% (inactive) | 101%
40 | CC(C)(CO)CNC(=O)CC1C(=O)NCCN1CC(c1ccccc1)c1ccccc1 (configuration not stated) | 85% (inactive) | 89%
41 | O=C(O)[C@H](Cc1ccccc1)NC(=O)N1CCC(Cc2ccccc2)CC1 | 89% (inactive) | 83%
42 | CC(C)NC[C@@H](O)c1ccc(O)c(O)c1 | 100% (inactive) | 111%
43 | CC(C)CC(=O)N(Cc1ccc(F)cc1)C1CCS(=O)(=O)C1 (configuration not stated) | 96% (inactive) | 98%
44 | C=CCC1(Cl)C(=O)C(Cl)=C(N2CCOCC2)C1(OC)OC (configuration not stated) | 77% (inactive) | 77%
45 | N#C/C(=C/c1ccccc1)C(=O)NCc1ccccc1 | 124% (active) | 125%
46 | CN(C)c1ccc(CNCCC(Cc2ccccc2)c2ccco2)cc1 (configuration not stated) | 50% (inactive) | 41%
47 | C(=C\c1ccccc1)/CN1CCN(C(c2ccccc2)c2ccccc2)CC1 | 107% (active) | 125%
48 | CC(NC(=O)c1cccnc1)C(=O)O (configuration not stated) | 75% (inactive) | 73%
49 | CC12CCCCN1CCCc1c2[nH]c2ccccc12 (configuration not stated) | 104% (inactive) | 100%
50 | CC(C)C(CCN1C(=O)CCC1=O)C1CCOC(C)(C)C1 (configuration not stated) | 87% (inactive) | 90%
51 | O=c1c2[nH]c3ccccc3c2ncn1CCC1=CCCCC1 | 87% (inactive) | 88%
52 | CC(C)=CCC/C(C)=C/CC/C(C)=N/O | 84% (inactive) | 87%
53 | C[C@@H]1C[C@H](Nc2ccccc2)c2ccccc2N1C(=O)c1cccnc1 | 97% (inactive) | 103%
54 | Fc1ccccc1CNCCC(Cc1ccccc1)c1ccc2c(c1)OCO2 (configuration not stated) | 171% (inactive) | 228%
55 | CCCCOc1cc(C(=O)NCCN(CC)CC)c2ccccc2n1 | 105% (inactive) and 91% (inactive) | 109% and 93%
56 | O=C(/C=C/c1ccco1)NCc1ccc2c(c1)OCO2 | 79% (inactive) | 77%
